In PubChem BioAssay AID817 (Emory University Molecular Libraries Screening Center, 2007):
The campaign covered roughly 140,000 compounds. About 300 (0.21%) were called active.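 How the source made its calls: active means z-score above 3 at both the 24 hr and the 30 hr optical density reads; inactive means the rest, inconclusive results apart.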 The full list was thinned out, with actives kept by preference.

Experiment: growth rescue of sdo1-depleted yeast, primary screen, S. cerevisiae, bone marrow failure model (AID 817);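 further: z-score against mean and SD of all compound wells on the same plate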
Conditions: S. cerevisiae sdo1-depleted JHY4D growth rescue, at 10 µM, stronger effect = higher value, pdr5 snq2 efflux-pump mutant strain
[1] = OD600, measured here: growth rescue at 24 h

| SMILES | z-score (OD600 30 h) | z-score [1] |
| --- | --- | --- |
| O=C(c1ccc(S(=O)(=O)c2ccccc2)cc1)N1CCCCCC1 | 1.85 (inactive) | 2.69 |
| COc1cc(/C=C/CO)cc(OC)c1O[C@@H]1O[C@H](CO)[C@@H](O)[C@H](O)[C@H]1O | 0.24 (inactive) | 0.99 |
| O=C(COC(=O)c1ccc(Oc2ccccc2)cc1)Nc1nnc(-c2ccccc2)o1 | 0.36 (inactive) | -0.67 |
| O=S(=O)(/N=C(/Nc1ccccn1)c1ccccc1)c1ccc(Cl)cc1 | 5.14 (active) | 4.98 |
| O=C(COC(=O)c1cc(=O)[nH]c2ccccc12)Nc1nc(-c2cccc(Br)c2)cs1 | -0.47 (inactive) | -0.07 |
| O=C(/C=C/c1cccc([N+](=O)[O-])c1)NCCSCc1ccco1 | -0.03 (inactive) | -0.07 |
| C=CCN(c1ccc(C(=O)Nc2cc(C)cc(C)c2)cc1)S(C)(=O)=O | -0.5 (inactive) | -0.78 |
| CCOc1ccc2c(=O)c(-c3ccc4c(c3)OCCCO4)c(C)oc2c1 | 0.07 (inactive) | -0.34 |
| Cc1ccn(-c2cccc(-n3ccc(C)n3)n2)n1 | -0.06 (inactive) | -0.3 |
| COC(=O)Cc1ccc(OCC(=O)Nc2ccc(OC(F)(F)F)cc2)cc1 | 0.38 (inactive) | 0.19 |
| COc1ccc2c(c1)C(SCC(=O)NCc1ccccc1)CC(C)(C)O2 (stereo unspecified) | -0.16 (inactive) | -0.58 |
| CCCn1c(C)cc(/C=C(\C#N)C(=O)OCC(=O)Nc2cc(OC)c(OC)c(OC)c2)c1C | -0.22 (inactive) | -0.65 |
| COCCn1c(=O)[nH]c(=O)c2cc(C(=O)c3cc(OC)ccc3O)cnc21 | 0.16 (inactive) | 0.23 |
| COc1ccc(CC(=O)Nc2cc(S(=O)(=O)N3CCCCC3)ccc2N2CCN(C)CC2)cc1 | 0.01 (inactive) | -0.4 |
| O=S(=O)(NCC1CCCO1)c1cnc(Cl)c(Cl)c1 (stereo unspecified) | 1.1 (inactive) | 0.93 |
| O=[N+]([O-])c1cccc(C2=NCCS2)c1 | 0.63 (inactive) | 0.08 |
| CC(NC(=S)Nc1ccccc1)C1COc2ccccc2O1 (stereo unspecified) | -0.7 (inactive) | 0.37 |
| CCOC(=O)C1=C(C)Nc2nc3ccccc3n2C1c1cccs1 (stereo unspecified) | -0.33 (inactive) | 0.25 |
| COc1cc(OC)cc(C(=O)NCC(=O)OCc2csc(-c3ccccc3)n2)c1 | -0.49 (inactive) | -0.88 |
| COC(=O)c1onc(-c2c(OC)cc(OC)cc2OC)c1C(=O)OC | 0.49 (inactive) | 0.26 |
| Cc1cccc2cc(CN(Cc3cccs3)C(=S)NCc3ccco3)c(=O)[nH]c12 | -0.84 (inactive) | -0.86 |
| N#Cc1ccccc1NC(=O)COc1c(Br)cc(Br)c2cccnc12 | 0.47 (inactive) | 2.32 |
| CCOc1cccc2c1OC1(CCCCC1)N1N=C(c3cccnc3)CC21 (stereo unspecified) | 13.5 (active) | 3.28 |
| Cc1cc(OCCN2CCCC2)cc(C(C)C)c1 | -1.32 (inactive) | -1.82 |
| O=[N+]([O-])c1cccc(S(=O)(=O)N2CCCCCC2)c1 | 0.38 (inactive) | -0.08 |
| C/C(=N\NC(=O)c1ccc(NS(=O)(=O)c2cccs2)cc1)c1ccc2ccccc2c1 | 0.3 (inactive) | 0.75 |
| O=C(NCc1cccs1)C(=O)NCC1OCCCN1S(=O)(=O)c1ccc(F)cc1 (stereo unspecified) | -0.71 (inactive) | -1.35 |

| SMILES | z-score (OD600 30 h) | z-score [1] |
| --- | --- | --- |
| Cc1cc(C(=O)NNC(=S)NC(C)c2ccccc2)cs1 (stereo unspecified) | 0.17 (inactive) | -0.18 |
| O=C(Cc1cccc2ccccc12)NCCC1=CCCCC1 | -0.77 (inactive) | -0.75 |
| CC(C)=C(NC(=O)c1ccccc1)C(=O)N/N=C(\C)c1ccccc1O | 1.49 (inactive) | 2.26 |
| NC(=O)CCC(NS(=O)(=O)c1ccc(Cl)cc1)C(=O)NCc1ccccc1Cl (stereo unspecified) | -0.28 (inactive) | -1.21 |
| CCCc1cc(=O)[nH]c(SCC(=O)N2CCN(S(=O)(=O)c3ccc(C)cc3C)CC2)n1 | 0.64 (inactive) | 0.59 |
| COc1cc(OC)c(C(=O)OC(C)C(=O)Nc2cc(C(F)(F)F)ccc2Cl)cc1OC (stereo unspecified) | -0.55 (inactive) | -0.89 |
| Cc1cccc(C(=O)c2cccc(C)c2)c1 | -0.29 (inactive) | -0.6 |
| Cc1cccc(C(=O)OCC(=O)Nc2sc3c(c2C#N)CCC3)c1 | 1.54 (inactive) | 1.79 |
| CCc1ccc(C2N3CC4([N+](=O)[O-])CN2CC([N+](=O)[O-])(C3)C4(C)C)cc1 (stereo unspecified) | 1.48 (inactive) | 1.35 |
| Cc1[nH]c2ccccc2c1/C=N/NC(=O)CNC(=O)c1ccc2c(c1)OCO2 | 1.92 (inactive) | 3.35 |
| CCOc1ccccc1C1CC(c2cccc(NS(C)(=O)=O)c2)=NN1C(=O)c1ccccc1 (stereo unspecified) | -0.43 (inactive) | -0.52 |
| O=C(N/N=C/c1ccc2c(c1)OCO2)c1ccc(Cn2cc([N+](=O)[O-])cn2)o1 | 0.69 (inactive) | -0.21 |
| COc1cc(/C=C/C(=O)OCC(=O)Nc2cccc(Oc3ccccc3)c2)ccc1O | -0.4 (inactive) | 0.4 |
| COc1ccc(OCC(O)CNC(=O)Nc2ccc(Cl)cc2)cc1 (stereo unspecified) | 0.9 (inactive) | 0.68 |
| CCCCC(=O)N/N=C(\C)CC(=O)Nc1cc(Cl)ccc1OC | 0.09 (inactive) | -0.2 |
| COCCOC(=O)c1c(C)oc2cc(Br)c(OCC(N)=O)cc12 | 0.6 (inactive) | 0.18 |
| COc1ccc2c(Cl)c(-c3nnco3)sc2c1 | -1.26 (inactive) | -0.79 |
| O=C(CSc1ccc(C(F)(F)F)cc1[N+](=O)[O-])NCCOc1ccccc1 | -0.75 (inactive) | -0.39 |
| Cc1ccc(Nc2ccc(C(N)=O)cc2[N+](=O)[O-])cc1 | 0.35 (inactive) | 0.28 |
| CS(=O)(=O)N(Cc1ccccc1)c1ccc(C(=O)NN=C2CCCCCC2)cc1 | -0.22 (inactive) | -0.83 |
| CCOC(=O)C1=C(c2ccc(OC)cc2)C(=O)c2ccccc2C1=O | -1.39 (inactive) | -0.65 |
| COc1cccc(NC(=O)CN(C)S(=O)(=O)c2ccc(C)cc2)c1 | -1.24 (inactive) | -0.78 |
| CSCC[C@H](NC(=O)OC(C)(C)C)C(=O)N/N=C/c1cc2ccc(C)cc2nc1Cl | -1.17 (inactive) | -0.96 |
| COC(=O)c1sccc1NC(=O)COc1ccc(Cl)cc1 | -0.81 (inactive) | 0.03 |
| CCOc1ccc(C(=O)NC(=S)Nc2ccc(N3CCOCC3)c(Cl)c2)cc1[N+](=O)[O-] | -1.76 (inactive) | -1.28 |
| Oc1c(Br)cccc1/C=N/Nc1c(F)c(F)c(F)c(F)c1F | -1.2 (inactive) | -1.07 |
